Screens: PubChem, National Center for Advancing Translational Sciences (NCATS)
D2 antagonist: HTS Assay for Allosteric Antagonists of the Human D2 Dopamine Receptor: Primary Screen for Antagonists; HEK293 TREx D2 cells, calcium flux, dopamine EC80; inhibition, % at 10 µM; D(2) dopamine receptor (Homo sapiens), P14416; 340,000 compounds, 2% hits; AID 485344, 2010; in the data active = inhibition above about 30%; inactive = below that, where a call was filed
Target sequence (P14416 whole entry, looked up): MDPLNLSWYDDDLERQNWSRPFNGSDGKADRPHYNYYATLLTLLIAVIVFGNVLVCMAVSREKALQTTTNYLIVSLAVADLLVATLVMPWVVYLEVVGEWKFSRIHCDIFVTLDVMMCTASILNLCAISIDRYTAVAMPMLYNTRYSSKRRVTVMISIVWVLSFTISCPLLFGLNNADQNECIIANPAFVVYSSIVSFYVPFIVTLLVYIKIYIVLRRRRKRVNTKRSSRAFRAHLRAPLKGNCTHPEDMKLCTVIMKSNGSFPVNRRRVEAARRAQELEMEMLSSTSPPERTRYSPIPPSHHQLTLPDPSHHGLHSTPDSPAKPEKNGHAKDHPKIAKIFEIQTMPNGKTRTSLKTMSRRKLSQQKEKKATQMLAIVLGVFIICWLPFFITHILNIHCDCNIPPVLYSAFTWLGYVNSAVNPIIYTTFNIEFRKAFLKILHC
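Inhibition of EC80 dopamine-driven calcium flux, recorded kinetically, defines activity here; cells are a tetracycline-induced HEK293 T-REx line expressing force-coupled D2.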
D2 ag-1: HTS Assay for Allosteric Agonists of the Human D2 Dopamine Receptor: Primary Screen for Agonists. D(2) dopamine receptor (Homo sapiens), P14416. HEK293 T-REx D2 cells, calcium flux agonist mode. activation, % at 2 µM. 340,000 compounds, 0.53% hits. AID 485358, 2010;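 active = activation over 3 SD above normal in the single-dose calcium agonist read, cut at about 30% in these data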
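HEK293 Trex D2 cells, tetracycline-induced, o/n 30 C 5% CO2; no-wash Ca dye, RT 30–90 min; 10-cycle baseline, 23 nl cpd added, kinetic Ca read 180 s; agonist hits = positive Ca response.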
D2 PAM-1: HTS Assay for Positive Allosteric Modulators of the Human D2 Dopamine Receptor: Primary Screen for Potentiators. HEK293 T-REx D2, calcium flux, EC20 dopamine potentiation. potentiation, % at 10 µM. 340,000 compounds, 0.34% hits. AID 485347, 2010;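 active = potentiation over 3 SD above the plate norm, cut at about 30% in these data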
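Cells plated with tetracycline inducer and held overnight at 30 C; calcium dye loaded 30–90 min at room temperature; baseline taken, compound added and read 180 s; EC20 dopamine then added and read 180 s.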
D2 PAM-2: Beta-Arrestin HTS for Positive Allosteric Modulators of the Human D2 Dopamine Receptor: Potentiators. D(2) dopamine receptor (Homo sapiens), P14416. DiscoveRx D2 beta-arrestin cells, luminescence, 90 min; 100% = 57 uM dopamine signal. potentiation, % (test concentration not listed). 360,000 compounds, 0.23% hits; in the data active = potentiation above about 50%; inconclusive = mostly about 30% to 49%
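PathHunter D2 cells, attached overnight at 37 deg C, received compound in DMSO plus dopamine at EC20 (50 nM final) for 90 min at 37 deg C. Beta-arrestin recruitment was read as luminescence after 1 h with detection reagent at ambient temperature.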
D2 ag-2: Beta-Arrestin HTS for Positive Allosteric Modulators of the Human D2 Dopamine Receptor: Agonists; activation, % (no concentration beside the values); D(2) dopamine receptor (Homo sapiens), P14416; 360,000 compounds, 0.084% hits; DiscoveRx PathHunter D2 beta-arrestin, luminescence, 90 min; 100% = 57 uM dopamine signal; in the data active = activation above about 40%; inconclusive = between about 15% and that limit
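DiscoveRx PathHunter D2 beta-arrestin cells (2,100/well) attached overnight, then compound-stimulated 90 min at 37 C in HBSS/10 mM HEPES/0.1% Tween-20 buffer; beta-galactosidase complementation read by luminescence after 1 h at ambient temperature. Dopamine 57 uM final (EC100) as control.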
Hits are given with their value; - = inactive; ? = inconclusive; . = no result given. Compounds with a hit are over-represented: about 2.4% of the library has one in this group of screens.

SMILES	D2 antagonist	D2 ag-1	D2 PAM-1	D2 PAM-2	D2 ag-2
CC(C)c1[nH]nc2c1C1(CCN(Cc3ccccc3)CC1)C(C#N)=C(N)O2	39.6	-	-	-	-
CC1CCN(S(=O)(=O)c2ccc3c(c2)CCC(=O)N3CC(=O)Nc2cccc(C#N)c2)CC1	.	-	-	.	.
COc1ccc(NC(=O)c2ccc3c(=O)n4nc(Nc5cc(C)ccc5C)sc4nc3c2)cc1	.	-	-	.	.
Cc1nc(NC(=O)c2cc(-n3cnnc3)ccc2Cl)ccc1Br	30.4	-	-	-	-
CCN1CCc2c(sc(N)c2C#N)C1	-	-	.	?	43
Cc1ccc(-n2nc3c(N4CCC(C(=O)NCc5ccc(C)o5)CC4)nnc(C)c3c2C)cc1	-	-	31	-	-
COC(=O)c1ccccc1NC(=O)NCCc1c(C)nn(C)c1C	.	-	-	.	.
O=C1/C(=C\c2cccc(O)c2O)SC(=S)N1Cc1ccccc1	.	.	-	-	-
COCCN1C(=O)/C(=C/c2ccc(N3CCCC3)cc2C)SC1=S	-	37	-	-	-
COC(=O)c1cc(Nc2nc3ccccc3nc2NS(=O)(=O)c2ccc(C)cc2)ccc1Cl	.	-	-	.	.
Cc1ccc(NC(=O)NCc2ccccn2)cc1	59	-	-	-	-
O=C(N/N=C/c1ccccc1O)C1CC(=O)N(c2ccc(Cl)cc2)C1 (stereo unspecified)	35	-	-	-	-
COc1ccc(CNC(=S)Nc2ccc(F)c(Cl)c2)cc1	68.2	-	-	-	-
CCOCCn1c(CN2CCN(c3ccc(F)cc3)CC2)nc2c1c(=O)n(C)c(=O)n2C	-	-	-	-	-
CCOC(=O)c1cccc(NC(=O)CCn2c(=O)oc3ccccc32)c1	32.1	-	-	-	-
Cc1cccc(Cn2c(C(C)(C)C)cc3cccnc32)c1	44.8	-	-	-	-
COc1c2c(cc3c1C(CC(O)Cc1ccccc1)N(C)CC3)OCO2 (stereo unspecified)	57.2	-	-	-	-
O=S(=O)(NCCc1csc2nc(-c3ccc(Cl)cc3)nn12)c1cccs1	.	-	-	.	.
COc1ccc(CNC(=O)c2cc3c(=O)n(C)c4ccccc4c3n2C)c(OC)c1	.	-	-	.	.
Nc1[nH]n2c(=O)c3c(nc2c1N=Nc1ccc(Cl)cc1)CCCC3	-	-	-	-	-
O=C(C[n+]1ccccc1)N/N=C/c1ccccc1F	-	-	-	-	-
Cc1cc(C)cc(NC(=S)N(CCCN2CCN(C)CC2)Cc2cccs2)c1	-	-	.	-	-
COCCCN1C(=O)C(O)=C(C(C)=O)C1c1cccc(F)c1 (stereo unspecified)	36.8	-	-	-	-
CCC(C)NC(=O)COC(=O)c1cc([N+](=O)[O-])ccc1Sc1nc(C)cs1 (stereo unspecified)	-	-	-	51.2	-
Cc1ccsc1/C=N/N=C/c1sccc1C	-	-	-	-	-
SMILES	D2 antagonist	D2 ag-1	D2 PAM-1	D2 PAM-2	D2 ag-2
COc1ccc(-c2cc3ccccc3n2CC(O)CN2CCCCC2)cc1 (stereo unspecified)	43	-	-	-	-
Cc1cc(C(=O)OC(C)C(=O)Nc2nc(-c3ccccc3)cs2)c(C)o1 (stereo unspecified)	-	-	-	-	-
COc1ccc(CNC(=O)c2oc3c(c2C)-c2nn(Cc4ccc(Cl)cc4)cc2CC3)cc1	.	-	-	.	.
COc1cc(CN(C(=O)c2ccc(OC(C)C)cc2)c2ccccn2)cc(OC)c1OC	.	.	-	.	.
CC(C)(C)C(=O)/C=c1\s/c(=C\c2ccc(-c3ccc([N+](=O)[O-])cc3)o2)c(=O)n1CC(=O)NC(N)=O	90.9	205.7	-	-	-
CN(C)c1cccc2c(S(=O)(=O)Nc3ccccn3)cccc12	-	-	.	54	-
CCOC(=O)c1c(SCC(=O)Nc2nc(C)cs2)nc(=O)[nH]c1C	32	-	-	-	-
CC[n+]1c(/C=C/N(C)c2ccccc2)oc2ccc(Cl)cc21	-	-	-	58.7	?
COc1cccc2c1ncc1c(-c3ccc(C)cc3)nn(-c3ccc(F)cc3)c12	.	-	-	.	.
O=C(CN(c1cc(C(F)(F)F)ccc1Cl)S(=O)(=O)c1ccccc1)NCCc1ccccc1	.	-	-	.	.
